Compound activity from PubChem.
This is one part of a sample in which hits are shown more often than they occur.
TbREL1 inh: TbREL1 RNA ligase inhibitors, primary screen, biochemical, FRET fluorescence | RNA-editing ligase 1, mitochondrial (Trypanosoma brucei brucei), P86926 | TbREL1 RNA ligation | inhibition, % at 9.66 µM | 89,000 compounds, 0.49% hits | AID 1117264, 2014;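 active = inhibition above the mean inhibition across all screened compounds plus 3 SD, cut at about 11% in these data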;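 also: 0% = plate median of test wells and 100% = NSC42067 control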
TbREL1 conf: TbREL1 RNA ligase inhibitors, confirmation, biochemical, FRET fluorescence, triplicate; shares compounds with TbREL1 inh; inhibition, % at 9.66 µM; AID 1117282, 2014; TbREL1 RNA ligation; 390 compounds, 37% hits;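 active = mean inhibition across replicates above a set limit taken from the earlier primary screen, cut at about 11% in these data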;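 also: 0% = REL1 with substrate and DMSO and 100% = REL1 plus control inhibitor NSC42067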
* marks the source's active call; other numbers are inactive results.

SMILES	TbREL1 inh	others
COc1ccc(-c2ccc3c(c2)CN(c2cccc(Cl)c2)Cc2cnnn2-3)cc1	15*	TbREL1 conf=5
Clc1cccc(N2Cc3cc(N4CCOCC4)ccc3-n3nncc3C2)c1	-1
Cc1cc(O)c2c(c1)C(=O)[C@@]13C(=C2O)C(=O)[C@H]2C(O)[C@@H]1[C@H]1C(O)[C@@H]3C(=O)C3=C(O)c4c(O)cc(C)cc4C(=O)[C@@]312 (some centres not stated)	32*	TbREL1 conf=63*
CCC(C)NC(=O)c1c(N)n(CC2CCCO2)c2nc3ccccc3nc12 (configuration not stated)	37*	TbREL1 conf=29*
COC(=O)C1=C(c2ccccc2OCc2ccccc2)C[C@@H]2CC[C@H]1N2C(=O)NCc1ccc(Br)cc1	1
CN1CCN(c2ccc(NC(=O)C(C)(C)C)cc2)CC1	-1
CCC(C)OC(=O)c1c(N)n(Cc2cccs2)c2nc3ccccc3nc12 (configuration not stated)	7
Cc1ccc(C(O)(C(=O)OC(C)C)C(O)c2ccccc2)cc1 (configuration not stated)	-1
CCOP(=O)(OCC)C(NC(C)=O)C(Cl)(Cl)Cl (configuration not stated)	2
COC(=O)C1=C(c2ccccc2OCc2ccccc2)C[C@@H]2CC[C@H]1N2C(=O)NCCN1CCOCC1	-3
Cc1cccn2c(NCC3CCCO3)c(C(C)C)nc12 (configuration not stated)	-1
CC(C)Sc1nnc([C@@H](N)Cc2ccccc2)o1	3
COC(=O)C1=C(c2ccc(F)cc2OCc2ccccc2)C[C@@H]2CC[C@H]1N2C(=O)NCc1ccccc1OC	-2
CC(=O)OC1N=C(c2ccccc2)c2cc(C)ccc2NC1=O (configuration not stated)	-1
COc1ccc(/C=N/N=C(/N)N[N+](=O)[O-])c(OC)c1	1
S=P(c1ccccc1)(c1ccccc1)c1c[n+](Cc2ccccc2)c2ccccn12	5
O=c1[nH]c(=O)n(Cc2ccc(F)cc2)c(O)c1/C=N/Nc1ccccc1	2
O=c1[nH]c2ccccc2n1C1CCN(C(c2ccccc2OC(F)(F)F)c2nnnn2-c2ccc3c(c2)OCCO3)CC1 (configuration not stated)	2
C[C@@H]1COc2cc(N3CCN(C)CC3)ccc2S(=O)(=O)N1	-2
C=CCCC(NC(=O)OCc1ccccc1)P(=O)(Oc1ccccc1)Oc1ccccc1 (configuration not stated)	1
COc1ccc(-n2nnnc2C(c2cccc3ccccc23)N2CCC3(CC2)C(=O)NCN3c2ccccc2)cc1 (configuration not stated)	0
CCC(C)NC(=O)c1c(N)n(CCCOC)c2nc3ccccc3nc12 (configuration not stated)	44*	TbREL1 conf=36*
CCCNC(=O)N1[C@H]2CC[C@@H]1C(C(=O)OC)=C(c1ccc(-c3ccccc3)c(F)c1)C2	0
N/C(=N\N=C/c1ccc(-c2ccc(O)c(C(=O)O)c2)o1)N[N+](=O)[O-]	49*	TbREL1 conf=17*
C=CCNC(=S)N1Cc2cc(Br)ccc2-n2nncc2C1	-3
O=c1[nH]c(O)c(C=Nc2ccc(Cl)c(C(F)(F)F)c2)c(=O)[nH]1	-2
CC(C)(C)C(=O)N1Cc2cc(-c3cccc(F)c3)ccc2-n2nncc2C1	-2
O=C(NC1CN2CCC1CC2)c1cc(-c2ccc(Cl)cc2)nc2ccccc12 (configuration not stated)	-2
CN1CCN(c2ccc(N)cc2)CC1	17*	TbREL1 conf=11
COC(=O)[C@@]1(O)c2c(oc3cccc(O)c3c2=O)C=C[C@H]1O	-1
